In article PMC7862700, “An all-to-all approach to the identification of sequence-specific readers for epigenetic DNA modifications on cytosine”:

Columns and labels:
Assay in all cases: DAPPL (digital affinity profiling via proximity ligation, sequencing); 10 mM Tris-HCl pH 7.5, 50 mM NaCl, 1 mM DTT, 4% glycerol, room temperature, 30 min; GST-TFs on glutathione beads, 16-mer random dsDNA library, 0.1% formaldehyde crosslink after washing; high values mean tight binding
[1] = target: T1, FLI1 (Homo sapiens, UniProt Q01543 1-452); settings: protein: recombinant; tags: N-terminal GST; dsDNA, one strand shown
T1 sequence: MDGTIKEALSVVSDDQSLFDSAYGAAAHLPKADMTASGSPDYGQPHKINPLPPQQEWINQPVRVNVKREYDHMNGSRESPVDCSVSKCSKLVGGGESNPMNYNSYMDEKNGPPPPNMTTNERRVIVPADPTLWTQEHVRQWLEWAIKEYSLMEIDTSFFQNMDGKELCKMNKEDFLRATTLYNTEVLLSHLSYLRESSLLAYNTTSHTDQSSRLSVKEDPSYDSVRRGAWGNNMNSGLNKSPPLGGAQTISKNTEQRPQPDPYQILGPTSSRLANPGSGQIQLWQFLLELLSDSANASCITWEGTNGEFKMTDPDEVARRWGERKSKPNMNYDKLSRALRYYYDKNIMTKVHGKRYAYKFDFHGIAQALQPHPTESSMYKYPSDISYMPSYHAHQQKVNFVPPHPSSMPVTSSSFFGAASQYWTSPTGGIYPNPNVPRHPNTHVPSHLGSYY
How it was run: (§1)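 Pools of DNA-barcoded human transcription factors, expressed in yeast as GST fusions on glutathione beads and combined with a tag-only sample, were incubated with 200 nmole of a 16-mer random double-stranded DNA library. Incubation took 30 min at room temperature in Tris/NaCl/DTT/glycerol buffer and was followed by washing, 0.1% formaldehyde crosslinking, proximity ligation (BsaI/T4 ligase, 1 h, 37 °C), PCR amplification and sequencing on an Illumina NextSeq500. Binding signal is the ratio of a hexamer's read frequency for a factor to its frequency for the tag-only sample.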

[2] = target: T2, ELK1 (Homo sapiens, UniProt P19419 1-428); settings: protein: recombinant; tags: N-terminal GST; dsDNA, one strand shown
T2 sequence: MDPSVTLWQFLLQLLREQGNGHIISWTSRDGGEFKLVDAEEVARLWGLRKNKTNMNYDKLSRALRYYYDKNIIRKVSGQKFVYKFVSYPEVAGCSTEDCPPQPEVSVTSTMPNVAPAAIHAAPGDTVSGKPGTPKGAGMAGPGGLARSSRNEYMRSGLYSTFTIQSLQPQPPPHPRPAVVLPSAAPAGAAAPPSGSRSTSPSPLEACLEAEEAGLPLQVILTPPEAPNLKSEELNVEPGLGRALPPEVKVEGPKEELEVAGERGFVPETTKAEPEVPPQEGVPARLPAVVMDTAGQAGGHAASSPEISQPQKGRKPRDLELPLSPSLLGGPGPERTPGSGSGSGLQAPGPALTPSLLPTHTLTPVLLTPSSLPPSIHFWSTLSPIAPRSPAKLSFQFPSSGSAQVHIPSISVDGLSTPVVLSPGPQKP
How it was run: as §1

[3] = target: T3, GABPA (Homo sapiens, UniProt Q06546 1-454); settings: protein: recombinant; tags: N-terminal GST; dsDNA, one strand shown
T3 sequence: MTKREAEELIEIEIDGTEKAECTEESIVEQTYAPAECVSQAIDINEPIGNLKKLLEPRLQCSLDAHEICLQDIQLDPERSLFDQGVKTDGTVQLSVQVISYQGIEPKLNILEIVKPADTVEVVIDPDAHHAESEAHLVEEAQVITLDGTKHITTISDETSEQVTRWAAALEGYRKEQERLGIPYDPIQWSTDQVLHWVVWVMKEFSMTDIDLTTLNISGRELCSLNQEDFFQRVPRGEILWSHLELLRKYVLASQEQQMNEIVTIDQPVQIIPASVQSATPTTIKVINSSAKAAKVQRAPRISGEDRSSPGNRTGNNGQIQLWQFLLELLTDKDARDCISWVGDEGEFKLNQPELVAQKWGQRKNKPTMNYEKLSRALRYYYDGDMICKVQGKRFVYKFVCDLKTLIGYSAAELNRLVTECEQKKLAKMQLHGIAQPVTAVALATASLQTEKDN
How it was run: as §1

[4] = target: T4, ERG (Homo sapiens, UniProt P11308 1-479); settings: protein: recombinant; tags: N-terminal GST; dsDNA, one strand shown
T4 sequence: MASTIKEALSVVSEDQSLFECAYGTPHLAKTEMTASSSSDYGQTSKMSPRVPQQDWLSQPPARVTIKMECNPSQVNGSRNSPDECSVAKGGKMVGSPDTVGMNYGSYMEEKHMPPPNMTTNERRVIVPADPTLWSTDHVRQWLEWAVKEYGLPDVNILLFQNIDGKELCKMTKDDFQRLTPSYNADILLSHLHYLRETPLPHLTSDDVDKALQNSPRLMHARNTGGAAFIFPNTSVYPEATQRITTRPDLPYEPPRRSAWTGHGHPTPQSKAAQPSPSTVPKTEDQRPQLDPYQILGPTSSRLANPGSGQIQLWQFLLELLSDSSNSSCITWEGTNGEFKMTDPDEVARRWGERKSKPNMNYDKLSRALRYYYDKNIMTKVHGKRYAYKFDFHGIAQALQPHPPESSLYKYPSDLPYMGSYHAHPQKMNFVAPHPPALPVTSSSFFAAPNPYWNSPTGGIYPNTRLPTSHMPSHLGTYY
How it was run: as §1

[5] = target: ELF1 (Homo sapiens, UniProt P32519 1-619); settings: protein: recombinant; tags: N-terminal GST; dsDNA, one strand shown
ELF1, sequence (P32519 whole entry): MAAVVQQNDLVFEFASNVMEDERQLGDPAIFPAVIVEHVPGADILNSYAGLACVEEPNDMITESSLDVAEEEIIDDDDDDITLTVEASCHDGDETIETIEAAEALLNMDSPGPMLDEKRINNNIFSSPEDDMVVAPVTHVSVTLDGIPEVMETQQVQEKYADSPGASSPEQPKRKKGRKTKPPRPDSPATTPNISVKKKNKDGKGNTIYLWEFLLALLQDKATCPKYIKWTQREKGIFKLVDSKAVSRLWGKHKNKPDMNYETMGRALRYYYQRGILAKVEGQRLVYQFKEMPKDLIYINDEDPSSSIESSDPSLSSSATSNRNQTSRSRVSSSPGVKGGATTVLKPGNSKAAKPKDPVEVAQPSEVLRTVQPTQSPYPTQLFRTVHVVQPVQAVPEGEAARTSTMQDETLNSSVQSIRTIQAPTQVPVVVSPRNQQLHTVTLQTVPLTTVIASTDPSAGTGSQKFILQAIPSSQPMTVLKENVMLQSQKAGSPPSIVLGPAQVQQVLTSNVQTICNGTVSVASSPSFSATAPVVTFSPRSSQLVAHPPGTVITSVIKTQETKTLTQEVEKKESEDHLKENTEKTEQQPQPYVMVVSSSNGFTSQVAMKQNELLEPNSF
How it was run: as §1

[6] = target: T5, EHF (Homo sapiens, UniProt Q9NZC4 1-300); settings: protein: recombinant; tags: N-terminal GST; dsDNA, one strand shown
T5 sequence: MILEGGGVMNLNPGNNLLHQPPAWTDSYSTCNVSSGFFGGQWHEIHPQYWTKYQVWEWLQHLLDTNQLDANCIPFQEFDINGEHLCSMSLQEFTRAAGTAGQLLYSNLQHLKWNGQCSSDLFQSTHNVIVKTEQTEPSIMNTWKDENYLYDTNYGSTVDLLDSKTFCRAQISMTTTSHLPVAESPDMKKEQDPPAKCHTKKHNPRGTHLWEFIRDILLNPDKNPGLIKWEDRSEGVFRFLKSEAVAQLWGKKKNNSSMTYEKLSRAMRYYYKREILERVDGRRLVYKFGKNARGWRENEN
How it was run: as §1

[7] = target: SPI1 (Homo sapiens, UniProt P17947 1-270); settings: protein: recombinant; tags: N-terminal GST; dsDNA, one strand shown
How it was run: as §1

[8] = target: SPIB (Homo sapiens, UniProt Q01892 1-262); settings: protein: recombinant; tags: N-terminal GST; dsDNA, one strand shown
SPIB, sequence (Q01892 whole entry): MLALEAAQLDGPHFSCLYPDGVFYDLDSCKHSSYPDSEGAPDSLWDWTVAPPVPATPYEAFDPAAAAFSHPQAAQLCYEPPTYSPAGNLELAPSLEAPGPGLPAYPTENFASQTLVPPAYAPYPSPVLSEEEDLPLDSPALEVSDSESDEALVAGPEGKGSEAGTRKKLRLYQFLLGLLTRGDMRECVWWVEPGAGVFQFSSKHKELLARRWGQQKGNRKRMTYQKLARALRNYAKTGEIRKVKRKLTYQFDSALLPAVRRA
How it was run: as §1

[9] = target: T6, ELK3 (Homo sapiens, UniProt P41970 1-407); settings: protein: recombinant; tags: N-terminal GST; dsDNA, one strand shown
T6 sequence: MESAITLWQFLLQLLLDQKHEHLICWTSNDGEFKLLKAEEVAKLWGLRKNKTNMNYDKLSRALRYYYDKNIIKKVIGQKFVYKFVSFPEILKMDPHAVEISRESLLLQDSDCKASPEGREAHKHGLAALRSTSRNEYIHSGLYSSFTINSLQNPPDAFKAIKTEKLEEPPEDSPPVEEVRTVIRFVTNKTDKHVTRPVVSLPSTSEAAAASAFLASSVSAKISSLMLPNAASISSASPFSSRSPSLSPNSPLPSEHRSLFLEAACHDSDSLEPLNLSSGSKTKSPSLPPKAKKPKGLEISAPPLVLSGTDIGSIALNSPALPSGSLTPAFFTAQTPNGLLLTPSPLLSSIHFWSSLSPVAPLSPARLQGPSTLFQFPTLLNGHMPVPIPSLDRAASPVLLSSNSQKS
How it was run: as §1

[10] = target: T7, FEV (Homo sapiens, UniProt Q99581 1-238); settings: protein: recombinant; tags: N-terminal GST; dsDNA, one strand shown
T7 sequence: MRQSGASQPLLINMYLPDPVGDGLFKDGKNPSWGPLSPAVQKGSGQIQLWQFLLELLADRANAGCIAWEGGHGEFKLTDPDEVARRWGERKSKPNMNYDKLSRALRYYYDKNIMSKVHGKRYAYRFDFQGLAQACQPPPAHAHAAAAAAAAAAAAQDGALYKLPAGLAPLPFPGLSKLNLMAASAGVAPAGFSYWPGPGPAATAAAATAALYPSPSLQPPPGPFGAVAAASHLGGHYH
How it was run: as §1

[11] = target: ETV5 (Homo sapiens, UniProt P41161 1-510); settings: protein: recombinant; tags: N-terminal GST; dsDNA, one strand shown
ETV5, sequence (P41161 whole entry): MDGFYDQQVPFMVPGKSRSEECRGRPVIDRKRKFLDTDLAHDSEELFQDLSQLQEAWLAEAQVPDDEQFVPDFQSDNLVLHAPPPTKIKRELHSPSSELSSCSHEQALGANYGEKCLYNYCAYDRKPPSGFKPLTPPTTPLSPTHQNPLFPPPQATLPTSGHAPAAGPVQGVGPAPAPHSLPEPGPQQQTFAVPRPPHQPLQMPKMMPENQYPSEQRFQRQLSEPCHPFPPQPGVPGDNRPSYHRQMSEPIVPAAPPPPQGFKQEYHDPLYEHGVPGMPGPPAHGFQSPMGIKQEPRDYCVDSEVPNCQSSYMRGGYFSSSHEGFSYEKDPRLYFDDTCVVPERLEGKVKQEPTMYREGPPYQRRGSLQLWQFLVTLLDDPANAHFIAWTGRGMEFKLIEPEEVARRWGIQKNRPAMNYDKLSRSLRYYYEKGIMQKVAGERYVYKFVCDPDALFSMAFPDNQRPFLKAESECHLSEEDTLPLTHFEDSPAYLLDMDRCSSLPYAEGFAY
How it was run: as §1

[12] = target: HSF1 (Homo sapiens, UniProt Q00613 1-529); settings: protein: recombinant; tags: N-terminal GST; chain copies: 3; dsDNA, one strand shown
HSF1, sequence (Q00613 whole entry): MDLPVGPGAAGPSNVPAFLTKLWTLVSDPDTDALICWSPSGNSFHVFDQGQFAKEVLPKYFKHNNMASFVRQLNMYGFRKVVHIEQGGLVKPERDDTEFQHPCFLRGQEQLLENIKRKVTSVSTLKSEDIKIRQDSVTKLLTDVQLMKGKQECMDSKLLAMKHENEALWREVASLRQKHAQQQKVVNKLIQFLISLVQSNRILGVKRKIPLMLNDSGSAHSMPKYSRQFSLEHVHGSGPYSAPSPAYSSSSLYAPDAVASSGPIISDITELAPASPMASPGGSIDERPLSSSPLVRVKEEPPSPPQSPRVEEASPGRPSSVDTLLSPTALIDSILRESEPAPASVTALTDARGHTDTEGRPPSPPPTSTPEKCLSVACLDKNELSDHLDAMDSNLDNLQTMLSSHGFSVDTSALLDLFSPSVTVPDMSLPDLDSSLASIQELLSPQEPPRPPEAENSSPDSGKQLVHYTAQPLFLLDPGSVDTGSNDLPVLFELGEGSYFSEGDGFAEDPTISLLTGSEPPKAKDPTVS
How it was run: as §1

[13] = target: T8, SPIC (Homo sapiens, UniProt Q8N5J4 1-248); settings: protein: recombinant; tags: N-terminal GST; dsDNA, one strand shown
T8 sequence: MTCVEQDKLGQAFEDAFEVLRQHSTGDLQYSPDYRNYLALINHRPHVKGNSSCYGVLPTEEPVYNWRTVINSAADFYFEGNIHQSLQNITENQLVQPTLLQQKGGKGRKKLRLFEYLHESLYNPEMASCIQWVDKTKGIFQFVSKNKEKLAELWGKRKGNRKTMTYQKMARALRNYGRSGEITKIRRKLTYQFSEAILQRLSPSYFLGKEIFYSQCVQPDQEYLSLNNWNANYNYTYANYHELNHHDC
How it was run: as §1

[14] = target: ELF4 (Homo sapiens, UniProt Q99607 1-663); settings: protein: recombinant; tags: N-terminal GST; dsDNA, one strand shown
ELF4, sequence (Q99607 whole entry): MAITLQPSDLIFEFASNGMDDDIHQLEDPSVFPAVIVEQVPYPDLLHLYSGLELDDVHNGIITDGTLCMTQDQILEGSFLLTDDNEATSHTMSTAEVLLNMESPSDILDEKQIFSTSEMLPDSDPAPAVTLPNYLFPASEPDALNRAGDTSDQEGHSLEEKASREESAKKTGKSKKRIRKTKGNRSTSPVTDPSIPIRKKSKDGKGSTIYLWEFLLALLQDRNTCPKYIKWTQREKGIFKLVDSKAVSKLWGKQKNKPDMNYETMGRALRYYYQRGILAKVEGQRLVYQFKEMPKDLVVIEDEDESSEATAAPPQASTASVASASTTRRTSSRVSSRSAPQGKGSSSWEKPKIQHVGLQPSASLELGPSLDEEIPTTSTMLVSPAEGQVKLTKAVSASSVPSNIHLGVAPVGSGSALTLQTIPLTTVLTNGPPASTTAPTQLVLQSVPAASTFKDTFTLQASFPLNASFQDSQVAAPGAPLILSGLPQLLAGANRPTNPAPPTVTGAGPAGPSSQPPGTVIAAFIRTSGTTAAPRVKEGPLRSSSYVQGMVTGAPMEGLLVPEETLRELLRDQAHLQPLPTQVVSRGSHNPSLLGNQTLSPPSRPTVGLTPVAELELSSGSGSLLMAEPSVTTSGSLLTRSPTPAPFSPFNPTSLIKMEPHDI
How it was run: as §1

[15] = target: T9, ELK4 (Homo sapiens, UniProt P28324-2 1-405); settings: protein: recombinant; tags: N-terminal GST; dsDNA, one strand shown
T9 sequence: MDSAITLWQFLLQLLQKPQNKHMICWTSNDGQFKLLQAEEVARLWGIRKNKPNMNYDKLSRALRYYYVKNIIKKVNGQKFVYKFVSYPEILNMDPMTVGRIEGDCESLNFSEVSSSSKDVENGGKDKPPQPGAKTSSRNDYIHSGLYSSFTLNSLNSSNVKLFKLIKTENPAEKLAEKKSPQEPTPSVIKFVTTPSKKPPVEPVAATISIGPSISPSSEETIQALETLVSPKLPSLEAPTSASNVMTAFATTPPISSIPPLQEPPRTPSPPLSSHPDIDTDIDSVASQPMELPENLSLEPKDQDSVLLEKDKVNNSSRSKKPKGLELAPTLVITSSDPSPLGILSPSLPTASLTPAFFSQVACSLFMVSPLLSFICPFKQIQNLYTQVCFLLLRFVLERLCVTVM
How it was run: as §1

[16] = target: T10, ETV2 (Homo sapiens, UniProt O00321 1-342); settings: protein: recombinant; tags: N-terminal GST; dsDNA, one strand shown
T10 sequence: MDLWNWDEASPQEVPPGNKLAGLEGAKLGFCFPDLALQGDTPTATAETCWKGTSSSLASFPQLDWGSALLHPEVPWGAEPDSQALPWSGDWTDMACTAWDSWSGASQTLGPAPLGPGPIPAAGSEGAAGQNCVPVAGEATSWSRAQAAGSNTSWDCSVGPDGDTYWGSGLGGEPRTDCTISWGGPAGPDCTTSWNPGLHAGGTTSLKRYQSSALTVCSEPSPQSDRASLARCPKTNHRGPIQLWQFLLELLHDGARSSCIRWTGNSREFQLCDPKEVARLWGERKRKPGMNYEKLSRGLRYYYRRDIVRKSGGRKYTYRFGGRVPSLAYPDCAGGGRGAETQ
How it was run: as §1

[17] = target: T11, ELF3 (Homo sapiens, UniProt P78545 1-371); settings: protein: recombinant; tags: N-terminal GST; dsDNA, one strand shown
T11 sequence: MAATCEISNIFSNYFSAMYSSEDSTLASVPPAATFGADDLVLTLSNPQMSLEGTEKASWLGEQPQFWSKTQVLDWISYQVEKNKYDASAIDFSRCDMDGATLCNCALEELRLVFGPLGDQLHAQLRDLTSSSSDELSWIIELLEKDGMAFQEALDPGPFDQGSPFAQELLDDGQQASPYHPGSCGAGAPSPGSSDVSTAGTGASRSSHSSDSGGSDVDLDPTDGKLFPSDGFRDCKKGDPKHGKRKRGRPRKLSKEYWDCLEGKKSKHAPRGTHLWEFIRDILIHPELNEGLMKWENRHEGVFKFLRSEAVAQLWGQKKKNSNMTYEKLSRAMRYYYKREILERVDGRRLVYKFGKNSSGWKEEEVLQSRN
How it was run: as §1

[18] = target: CRX (Homo sapiens, UniProt O43186 1-299); settings: protein: recombinant; tags: N-terminal GST; dsDNA, one strand shown
CRX, sequence (O43186 whole entry): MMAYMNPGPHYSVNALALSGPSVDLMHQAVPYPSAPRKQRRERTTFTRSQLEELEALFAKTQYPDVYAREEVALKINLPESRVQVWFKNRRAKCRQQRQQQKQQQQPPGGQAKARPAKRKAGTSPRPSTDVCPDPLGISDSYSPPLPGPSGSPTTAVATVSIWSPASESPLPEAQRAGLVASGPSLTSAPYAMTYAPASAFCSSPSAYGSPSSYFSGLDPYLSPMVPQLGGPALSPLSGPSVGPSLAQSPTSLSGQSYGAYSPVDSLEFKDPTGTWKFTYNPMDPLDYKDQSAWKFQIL
How it was run: as §1

[19] = target: ETV1 (Homo sapiens, UniProt P50549 1-477); settings: protein: recombinant; tags: N-terminal GST; dsDNA, one strand shown
ETV1, sequence (P50549 whole entry): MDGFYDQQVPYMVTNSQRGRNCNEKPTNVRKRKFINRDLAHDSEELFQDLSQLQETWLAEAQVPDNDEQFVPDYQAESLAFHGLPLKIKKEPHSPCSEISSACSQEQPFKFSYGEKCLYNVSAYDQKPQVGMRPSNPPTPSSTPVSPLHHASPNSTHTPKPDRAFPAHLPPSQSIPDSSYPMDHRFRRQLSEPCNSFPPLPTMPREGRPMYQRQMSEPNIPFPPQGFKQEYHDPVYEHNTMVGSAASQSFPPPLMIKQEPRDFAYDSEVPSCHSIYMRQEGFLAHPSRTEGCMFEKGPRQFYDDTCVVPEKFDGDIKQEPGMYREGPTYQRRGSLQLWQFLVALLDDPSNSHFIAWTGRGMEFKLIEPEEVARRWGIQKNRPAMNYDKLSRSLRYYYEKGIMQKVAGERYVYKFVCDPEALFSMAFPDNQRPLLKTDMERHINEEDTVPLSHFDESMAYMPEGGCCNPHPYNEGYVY
How it was run: as §1

## CTAAAG
[1]
  binding signal: 1.39 fold enrichment (6-mer frequency, TF over GST control)
[2]
  binding signal: 1.35 fold enrichment (6-mer frequency, TF over GST control)
[3]
  binding signal: 1.45 fold enrichment (6-mer frequency, TF over GST control)
[4]
  binding signal: 1.36 fold enrichment (6-mer frequency, TF over GST control)
[5]
  binding signal: 1.39 fold enrichment (6-mer frequency, TF over GST control)
[6]
  binding signal: 1.35 fold enrichment (6-mer frequency, TF over GST control)
[7]
  binding signal: 1.3 fold enrichment (6-mer frequency, TF over GST control)
[8]
  binding signal: 1.31 fold enrichment (6-mer frequency, TF over GST control)
[9]
  binding signal: 1.49 fold enrichment (6-mer frequency, TF over GST control)
[10]
  binding signal: 1.29 fold enrichment (6-mer frequency, TF over GST control)
[11]
  binding signal: 1.29 fold enrichment (6-mer frequency, TF over GST control)
[12]
  binding signal: 1.48 fold enrichment (6-mer frequency, TF over GST control)
[13]
  binding signal: 1.36 fold enrichment (6-mer frequency, TF over GST control)
[14]
  binding signal: 1.34 fold enrichment (6-mer frequency, TF over GST control)
[15]
  binding signal: 1.44 fold enrichment (6-mer frequency, TF over GST control)
[16]
  binding signal: 1.29 fold enrichment (6-mer frequency, TF over GST control)
[17]
  binding signal: 1.44 fold enrichment (6-mer frequency, TF over GST control)
[18]
  binding signal: 1.85 fold enrichment (6-mer frequency, TF over GST control)
[19]
  binding signal: 1.45 fold enrichment (6-mer frequency, TF over GST control)
